The source of these data is PubChem BioAssay (NCI).

The structures appear in SMILES notation. Compounds without any hit were thinned out: in the full panel of roughly 83,000, 20% have a hit.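 Single-concentration screen, 48 h exposure, 96-well plates. Endpoint: percent growth. Below 10 = active.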 Calls of active or inactive are those of the source.

The first experiment deals with T-47D breast. The experiment can be described thus: NCI-60 one-dose screen, 48 h (100 = growth as untreated, 0 = no growth, -100 = all killed). The conditions noted are these: 10 µM unless noted.
For the compound `Cn1cc(C2=C(c3cn(C4CCN(Cc5ccccn5)CC4)c4ccccc34)C(=O)NC2=O)c2ccccc21`, the growth is 54.5% (inactive).

As for `O=C1OCCC1Br` (stereo not drawn), the growth is 105% (inactive).

Turning to `CC[C@H](C)[C@H](NC(=O)C12CC(NC(C)=O)(C1)C2)C(=O)N(C)[C@H](C[C@@H](OC(C)=O)c1nc(C(=O)N[C@@H](Cc2ccccc2)C[C@H](C)C(=O)OC)cs1)C(C)C`, the growth is 50.1% (inactive).

Take `CC[C@H](C)[C@H](NC(=O)NC(C)(C)C)C(=O)N(C)[C@H](C[C@@H](OC(C)=O)c1nc(C(=O)N[C@@H](Cc2ccccc2)C[C@H](C)C(=O)OC)cs1)C(C)C`: the growth was 53.5% (inactive).

Regarding `ClCCN(CCCl)Cc1ccc(Nc2ccnc3cc(Cl)ccc23)cc1`, the growth was 36.2% (inactive).

For `O=[N+]([O-])c1c(Br)sc(Br)c1[N+](=O)[O-]`, the growth is -6.93% (active).

On to `CC12CC(=O)C3(SC#N)C(CCC4=CC(=O)CCC43C)C1CCC2=O` (stereo not drawn), for which the growth was 32.8% (inactive).

`CCn1c2ccccc2c2cc(C(=O)c3ccc(C)c4ccccc34)ccc21`: the growth was 53.6% (inactive).

As to `COc1ccc([As]=[As]c2ccc(OC)c(NCS(=O)(=O)O)c2)cc1NCS(=O)(=O)O` (stereo not drawn), the growth was -41.9% (active).

`NC1CC2CCCCC2CC1(O)c1ccccc1` (stereo not drawn): the growth was 99.5% (inactive).

For the compound `O=C1CCC2(O)[C@@H]3Cc4ccc(O)c5c4[C@]2(CCN3Cc2ccoc2)C1O5` (stereo partly drawn), the growth was 98.1% (inactive).

Consider `COC(=O)CCc1c[nH]c2ccc(N(CCCl)CCCl)cc12`, for which the growth was 60.2% (inactive).

For `COc1cc(C=Nc2cccc(C(=O)O)c2)ccc1N(CCCl)CCCl`, the growth is 96.3% (inactive).

Take `C/C(CC(C)(C)N1CC1)=N\NC(=O)Nc1cccc2ccccc12`: the growth was 55.8% (inactive).

For `CCCCNC(c1ccc(Cl)cc1)C(O)c1ccc(Cl)cc1` (stereo not drawn), the growth is 46.4% (inactive).

For the compound `O=C(O)CNC(=O)C(Cl)(Cl)Cl`, the growth is 94.5% (inactive).

As for `CC1(C)[C@H](O)[C@H](F)C[C@@]2(C)Oc3ccc(C(=O)Nc4ccc5c(c4)NC(=O)C54CCN(CCCCC#N)CC4)cc3C[C@H]12`, the growth is 38.2% (inactive).

As for `COC(=O)[C@@H](C)C[C@H](Cc1ccccc1)NC(=O)c1csc([C@@H](C[C@H](C(C)C)N(C)C(=O)[C@@H](NC(=O)[C@H]2CCCCN2C)C(C)C)OC(C)=O)n1`, the growth was 54.7% (inactive).

Take `N#CCCNc1ccccc1`: the growth is 111% (inactive).

With `CCCCCC1(CCBr)C(=O)NC(=O)NC1=O`, the growth was 106% (inactive).

In the case of `CC[C@H](C)[C@H](NC(=O)[C@H]1CCCCN1C)C(=O)N(C)[C@H](CCc1nc(C(=O)N[C@@H](Cc2ccccc2)C[C@H](C)C(=O)OC)cs1)C(C)C`, the growth was 59.3% (inactive).

For `COC(=O)[C@@H](C)C[C@H](Cc1ccccc1)NC(=O)c1csc([C@@H](C[C@H](C(C)C)N(C)C(=O)[C@@H](NC(=O)[C@H]2CCCCN2C)C(C(F)(F)F)C(F)(F)F)OC(C)=O)n1`, the growth is 59.7% (inactive).

As to `NC(CCl)CCl`, the growth was -100% (active).

Turning to `[Cl][Hg][n]1c(-c2ccco2)nc2ccccc21`, the growth is 94.6% (inactive).

For `Cc1cc(N(CCCl)CCCl)ccc1C=Nc1ccccc1-c1ccccc1`, the growth is 27.5% (inactive).

Take `CCC1CN1CCCCN1CC1CC` (stereo not drawn): the growth was 92.1% (inactive).

As to `COC(=O)[C@@H](C)C[C@H](Cc1ccccc1)NC(=O)c1csc([C@@H](C[C@H](C(C)C)N(C)C(=O)[C@@H](NC(=O)C23CC(NC(C)=O)(C2)C3)C2CC2)OC(C)=O)n1`, the growth was 62.7% (inactive).

Turning to `O=[N+]([O-])CC(O)C(Cl)(Cl)Cl` (stereo not drawn), the growth is 89.6% (inactive).

With `O=[N+]([O-])c1ccc(OP(=O)(CCl)N(CCCl)CCCl)cc1` (stereo not drawn), the growth is 93.8% (inactive).

For the compound `CCOc1ccc(/C=C/[N+](=O)[O-])cc1`, the growth was 86% (inactive).

Turning to `CN(C)CCCOc1ccc2c(c1)c(C(=O)C(=O)NCCO)cn2Cc1ccccc1`, the growth is 95.2% (inactive).

Turning to `O=C(CC1(O)C(=O)Nc2ccc(Cl)cc21)c1ccc(C(=O)NCC2CCC3(CC2)OOC2(CCCCC2)OO3)cc1` (stereo not drawn), the growth is -24.7% (active).

The next experiment has as its system BT-549 breast. The experiment is described as above. The settings on record: 10 µM unless noted.
In the case of `Cn1cc(C2=C(c3cn(C4CCN(Cc5ccccn5)CC4)c4ccccc34)C(=O)NC2=O)c2ccccc21`, the growth was 78.3% (inactive).

Take `O=C1OCCC1Br` (stereo not drawn): the growth is 85.3% (inactive).

As for `CC(CO)NC1CCCCC1` (stereo not drawn), the growth is 106% (inactive).

In the case of `CC[C@H](C)[C@H](NC(=O)C12CC(NC(C)=O)(C1)C2)C(=O)N(C)[C@H](C[C@@H](OC(C)=O)c1nc(C(=O)N[C@@H](Cc2ccccc2)C[C@H](C)C(=O)OC)cs1)C(C)C`, the growth was 4.76% (active).

With `CC[C@H](C)[C@H](NC(=O)NC(C)(C)C)C(=O)N(C)[C@H](C[C@@H](OC(C)=O)c1nc(C(=O)N[C@@H](Cc2ccccc2)C[C@H](C)C(=O)OC)cs1)C(C)C`, the growth was -14.6% (active).

In the case of `ClCCN(CCCl)Cc1ccc(Nc2ccnc3cc(Cl)ccc23)cc1`, the growth was 65.2% (inactive).

Take `O=C(N/N=C\c1ccc(N(CCCl)CCCl)cc1)c1cccc([N+](=O)[O-])c1`: the growth was 96% (inactive).

As to `CC12CC(=O)C3(SC#N)C(CCC4=CC(=O)CCC43C)C1CCC2=O` (stereo not drawn), the growth was 90.7% (inactive).

For the compound `CCn1c2ccccc2c2cc(C(=O)c3ccc(C)c4ccccc34)ccc21`, the growth is 21.9% (inactive).

Take `COc1ccc([As]=[As]c2ccc(OC)c(NCS(=O)(=O)O)c2)cc1NCS(=O)(=O)O` (stereo not drawn): the growth is -12.1% (active).

In the case of `NC1CC2CCCCC2CC1(O)c1ccccc1` (stereo not drawn), the growth was 102% (inactive).

As for `N/C(=N/N=C/c1ccncc1)N[N+](=O)[O-]`, the growth is 89.6% (inactive).

With `O=C1CCC2(O)[C@@H]3Cc4ccc(O)c5c4[C@]2(CCN3Cc2ccoc2)C1O5` (stereo partly drawn), the growth was 110% (inactive).

For the compound `CCOP(=O)(Nc1ccc2c(c1)/C(=N/NC(N)=S)c1ccccc1-2)OCC`, the growth was 101% (inactive).

On to `O=C(N/N=C\c1ccc(N(CCCl)CCCl)cc1Cl)c1cccnc1`, for which the growth was 90.7% (inactive).

As to `COC(=O)CCc1c[nH]c2ccc(N(CCCl)CCCl)cc12`, the growth is 57.4% (inactive).

As to `COc1cc(C=Nc2cccc(C(=O)O)c2)ccc1N(CCCl)CCCl`, the growth is 103% (inactive).

On to `C/C(CC(C)(C)N1CC1)=N\NC(=O)Nc1cccc2ccccc12`, for which the growth is 68.5% (inactive).

Consider `CCCCNC(c1ccc(Cl)cc1)C(O)c1ccc(Cl)cc1` (stereo not drawn), for which the growth is 80.6% (inactive).

Turning to `O=C(O)CNC(=O)C(Cl)(Cl)Cl`, the growth was 103% (inactive).

`CC1(C)[C@H](O)[C@H](F)C[C@@]2(C)Oc3ccc(C(=O)Nc4ccc5c(c4)NC(=O)C54CCN(CCCCC#N)CC4)cc3C[C@H]12`: the growth is 32.5% (inactive).

On to `COC(=O)[C@@H](C)C[C@H](Cc1ccccc1)NC(=O)c1csc([C@@H](C[C@H](C(C)C)N(C)C(=O)[C@@H](NC(=O)[C@H]2CCCCN2C)C(C)C)OC(C)=O)n1`, for which the growth is -20.5% (active).

As to `N#CCCNc1ccccc1`, the growth was 108% (inactive).

Regarding `CCCCCC1(CCBr)C(=O)NC(=O)NC1=O`, the growth is 90.5% (inactive).

For `CC[C@H](C)[C@H](NC(=O)[C@H]1CCCCN1C)C(=O)N(C)[C@H](CCc1nc(C(=O)N[C@@H](Cc2ccccc2)C[C@H](C)C(=O)OC)cs1)C(C)C`, the growth is -8.87% (active).

`COC(=O)[C@@H](C)C[C@H](Cc1ccccc1)NC(=O)c1csc([C@@H](C[C@H](C(C)C)N(C)C(=O)[C@@H](NC(=O)[C@H]2CCCCN2C)C(C(F)(F)F)C(F)(F)F)OC(C)=O)n1`: the growth is -21.6% (active).

With `NC(CCl)CCl`, the growth was 107% (inactive).

As for `[Cl][Hg][n]1c(-c2ccco2)nc2ccccc21`, the growth is 99.2% (inactive).

As to `Cc1cc(N(CCCl)CCCl)ccc1C=Nc1ccccc1-c1ccccc1`, the growth was 83.7% (inactive).

Take `CCC1CN1CCCCN1CC1CC` (stereo not drawn): the growth was 103% (inactive).

As to `COC(=O)[C@@H](C)C[C@H](Cc1ccccc1)NC(=O)c1csc([C@@H](C[C@H](C(C)C)N(C)C(=O)[C@@H](NC(=O)C23CC(NC(C)=O)(C2)C3)C2CC2)OC(C)=O)n1`, the growth was 51.5% (inactive).

Consider `O=[N+]([O-])CC(O)C(Cl)(Cl)Cl` (stereo not drawn), for which the growth was 58% (inactive).

Consider `O=[N+]([O-])c1ccc(OP(=O)(CCl)N(CCCl)CCCl)cc1` (stereo not drawn), for which the growth is 93.6% (inactive).

Turning to `CCOc1ccc(/C=C/[N+](=O)[O-])cc1`, the growth was 80.8% (inactive).

On to `CN(C)CCCOc1ccc2c(c1)c(C(=O)C(=O)NCCO)cn2Cc1ccccc1`, for which the growth was 98.4% (inactive).

`O=C(CC1(O)C(=O)Nc2ccc(Cl)cc21)c1ccc(C(=O)NCC2CCC3(CC2)OOC2(CCCCC2)OO3)cc1` (stereo not drawn): the growth is 48.8% (inactive).
